# According to PubChem BioAssay:
# Active and inactive are the calls of the source. Unless noted, how the calls were made is not given here.
# Assays:
# [1] = compound effects on lung adenocarcinoma cell viability – A549, calcein-AM fluorescence, 48 h, basal, profiling panel (AID 1162); conditions: higher = more signal; further: test concentration not given here
# [2] = compound effects on differentiated 3T3-L1 adipocyte viability – cell-based, 3T3-L1 adipocytes, calcein-AM fluorescence, 48 h, basal, profiling panel (AID 1163); conditions: 3T3-L1 adipocytes viability, higher = more signal; further: test concentration not given here
# [3] = compound effects on hepatocellular carcinoma cell viability – HepG2, calcein-AM fluorescence, 48 h, basal, profiling panel (AID 1164); conditions: higher = more signal; further: test concentration not given here
# [4] = compound effects on multiple myeloma cell viability – MM1S, calcein-AM fluorescence, 48 h, basal, profiling panel (AID 1165); conditions: higher = more signal; further: test concentration not given here
# [5] = calcein-AM signal in unstimulated myeloma cells – cell-based, calcein-AM fluorescence, 48 h, PK04 Diversity Set, profiling panel (AID 1166); conditions: RPMI8226 myeloma viability, higher = more signal;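 further: cells grown under basal conditions without added stimulus; test concentration not given here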
# [6] = JC-1 mitochondrial signal, unstimulated HepG2 cells – cell-based, JC-1 fluorescence, 24 h, 100 nL compound, profiling panel (AID 1167); conditions: HepG2 mitochondrial potential, higher = more signal; further: test concentration not given here
# [7] = JC-1 mitochondrial signal, unstimulated adipocytes – cell-based, JC-1 fluorescence, 3T3-L1 adipocytes, 24 h, 100 nL compound, profiling panel (AID 1168); conditions: JC-1 mitochondrial fluorescence, higher = more signal, called active from +8 up or from −8 down; further: test concentration not given here
# [8] = JC-1 mitochondrial signal, unstimulated myeloma cells – cell-based, JC-1 fluorescence, RPMI8226, 24 h, 100 nL compound, profiling panel (AID 1169); conditions: JC-1 mitochondrial potential fluorescence, higher = more signal; further: test concentration not given here
# [9] = JC-1 mitochondrial signal, unstimulated MM1S myeloma – cell-based, JC-1 fluorescence, 24 h, 100 nL compound, profiling panel (AID 1170); conditions: MM1S mitochondrial potential, higher = more signal; further: test concentration not given here
# [10] = resazurin metabolic signal in A549 cells – cell-based, resazurin fluorescence, 24 h, PK04 Diversity Set, profiling panel (AID 1171); conditions: A549 viability, higher = more signal, called active from +8 up or from −8 down; further: test concentration not given here
# [11] = resazurin metabolic signal in HepG2 cells – cell-based, resazurin fluorescence, 24 h, PK04 Diversity Set, profiling panel (AID 1172); conditions: HepG2 viability, higher = more signal; further: test concentration not given here
# [12] = budding yeast growth changes without added modifier – OD600, strain BY4716, 24 h, basal condition, primary screen (AID 1173); conditions: S. cerevisiae BY4716 growth, OD600, 24 h; higher = more signal, called active from +8 up or from −8 down
# [13] = viability profiling in MM1S myeloma cells – cell-based, resazurin fluorescence, basal, 24 h, PK04 Diversity Set, profiling panel (AID 1174); conditions: higher = more signal, called active from +8 up or from −8 down; further: test concentration not given here
# [14] = target: Dihydroorotate dehydrogenase (quinone), mitochondrial (Plasmodium falciparum (isolate 3D7)) (UniProt Q08210); test: inhibition of P. falciparum DHODH – biochemical, C-terminal His tag, absorbance 600 nm, primary screen (AID 1175); conditions: PfDHODH enzyme, DCIP absorbance 600 nm; higher = more signal, called active from +8 up or from −8 down;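 further: recombinant parasite enzyme with a five histidine tag at its C terminus; test concentration not given here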
# Chain of Dihydroorotate dehydrogenase (quinone), mitochondrial (Plasmodium falciparum (isolate 3D7)) (Q08210 whole entry, looked up): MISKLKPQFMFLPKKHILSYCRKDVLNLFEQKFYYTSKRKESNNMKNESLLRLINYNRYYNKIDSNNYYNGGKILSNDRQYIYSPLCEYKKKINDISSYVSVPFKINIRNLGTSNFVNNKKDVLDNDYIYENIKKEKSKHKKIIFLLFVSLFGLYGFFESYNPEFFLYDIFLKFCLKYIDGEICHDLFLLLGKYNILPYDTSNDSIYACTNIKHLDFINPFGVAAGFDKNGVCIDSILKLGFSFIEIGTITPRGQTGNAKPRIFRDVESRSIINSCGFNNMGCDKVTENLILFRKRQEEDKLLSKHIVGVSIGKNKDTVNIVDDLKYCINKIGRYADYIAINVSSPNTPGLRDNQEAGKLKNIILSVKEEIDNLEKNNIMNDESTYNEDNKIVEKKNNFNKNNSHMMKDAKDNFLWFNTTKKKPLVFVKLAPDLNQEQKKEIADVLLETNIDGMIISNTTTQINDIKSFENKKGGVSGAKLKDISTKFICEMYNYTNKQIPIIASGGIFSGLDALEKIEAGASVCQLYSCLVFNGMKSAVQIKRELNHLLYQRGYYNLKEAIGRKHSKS
# [15] = inhibition of PAO1 biofilm formation – strain PAO1, LB-PBS medium, absorbance 600 nm, primary screen (AID 1176); further: test concentration not given here; conditions: P. aeruginosa PAO1 growth/biofilm, A600, 12 h; higher = more signal
# [16] = growth modulation of vineyard yeast isolate – strain RM11-1a, OD600, basal, 24 h, primary screen (AID 1177);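 further: cultures grown under basal conditions with no added stressor; test concentration not given here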; conditions: S. cerevisiae RM11-1a growth, OD600, 24 h; higher = more signal, called active from +8 up or from −8 down
# [17] = growth of efflux-deficient E. coli DRC39 – strain DRC39, OD650, 24 h, E. coli filamentation inducers, primary screen (AID 1178);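 further: growth measured as culture turbidity by optical density at 650 nm; test concentration not given here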; conditions: E. coli DRC39 acrAB, higher = more signal, called active from +8 up or from −8 down
# [18] = growth of efflux-deficient E. coli DRC39 – strain DRC39, OD650, 48 h, E. coli filamentation inducers, primary screen (AID 1179);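 further: screen aims at cell division blockers that make cells filament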; conditions: E. coli DRC39 delta-acrAB growth, higher = more signal, called active from +8 up or from −8 down
# [19] = viability profiling in RPMI8226 myeloma cells – cell-based, resazurin fluorescence, basal, 24 h, PK04 Diversity Set, profiling panel (AID 1180); conditions: higher = more signal;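 further: RPMI8826 multiple myeloma cell line at 5000 cells per well; test concentration not given here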
# [20] = target: E3 ubiquitin-protein ligase XIAP (Homo sapiens) (UniProt P98170); test: small molecules binding XIAP protein – biophysical, small-molecule microarray, fluorescence 635 nm, primary screen (AID 1181); conditions: higher = more signal;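 further: score merges 667 nm emission and signal to noise over triplicate slides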
# Chain of E3 ubiquitin-protein ligase XIAP (Homo sapiens) (P98170 whole entry, looked up): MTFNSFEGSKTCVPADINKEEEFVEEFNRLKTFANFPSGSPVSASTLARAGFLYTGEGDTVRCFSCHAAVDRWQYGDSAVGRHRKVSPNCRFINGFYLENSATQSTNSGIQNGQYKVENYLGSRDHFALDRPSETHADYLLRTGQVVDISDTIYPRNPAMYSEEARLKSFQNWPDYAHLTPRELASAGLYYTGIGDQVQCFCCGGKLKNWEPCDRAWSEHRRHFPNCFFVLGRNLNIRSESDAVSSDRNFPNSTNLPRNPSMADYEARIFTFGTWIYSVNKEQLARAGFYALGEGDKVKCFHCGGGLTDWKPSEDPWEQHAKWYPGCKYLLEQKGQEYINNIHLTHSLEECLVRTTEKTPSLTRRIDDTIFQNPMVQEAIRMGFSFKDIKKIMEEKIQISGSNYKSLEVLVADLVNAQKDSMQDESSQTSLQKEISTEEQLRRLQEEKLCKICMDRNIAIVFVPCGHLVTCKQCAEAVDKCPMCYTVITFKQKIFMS
Compound,z-score [1],z-score [2],z-score [3],z-score [4],z-score [5],z-score [6],z-score [7],z-score [8],z-score [9],z-score [10],z-score [11],z-score [12],z-score [13],composite z-score [14],z-score [15],z-score [16],z-score [17],z-score [18],z-score [19],composite z-score [20]
CCCCCCCCCC(O)C1C=CC2C(=O)N(c3ccccc3)C(=O)C2N1Nc1cc(OC)c(OC)c(OC)c1 (stereo not given),-1.07,0.614,-0.777,-3.83,-4.07,-0.0684,0.783 (inactive),-0.994,-1.21,-1.58 (inactive),-2.66,0.953 (inactive),-4.42 (inactive),-0.474 (inactive),0.711 (inactive),0.27 (inactive),-1.57 (inactive),-1.75 (inactive),-4.03,0.176
CCCCCN1CC=CC23O[C@@H]4/C=C\CCCOC(=O)C4[C@H]2C(=O)N(C(C)CO)[C@@H]3C1=O (stereo not given in full),0.327,-0.0628,-0.0728,1.16,0.15,0.37,0.0667 (inactive),1.08,-1.13,0.423 (inactive),0.652,0.102 (inactive),0.295 (inactive),-0.298 (inactive),0.398 (inactive),0.493 (inactive),1.25 (inactive),0.945 (inactive),0.541,-0.162
CCCC[C@@H](O)C1=C(COC)C[C@H]2C(=O)N(Cc3ccccc3)C(=O)[C@H]2[C@H]1CO,0.449,-1,1.35,0.887,0.105,-0.0934,0.0385 (inactive),-0.851,-1.35,0.0943 (inactive),0.111,-1.22 (inactive),-1.61 (inactive),-0.401 (inactive),-0.496 (inactive),0.643 (inactive),0.418 (inactive),0.722 (inactive),0.126,-0.0525
COC(=O)[C@@]1(Cc2ccc(OC)cc2)[C@H]2c3cc(C(=O)N4CCCC4)n(CCc4c[nH]c5ccc(O)cc45)c3C[C@H]2CN1C(=O)c1ccccc1,1.06,-0.226,0.8,-0.927,0.305,0.873,-0.793 (inactive),-0.259,-0.401,0.521 (inactive),-0.553,0.532 (inactive),-0.56 (inactive),-0.402 (inactive),0.411 (inactive),0.7 (inactive),0.23 (inactive),0.288 (inactive),-0.377,0.0401
COc1ccc([Si](C)(C)[C@H]2[C@H](CC(=O)N3CCC[C@H]3CO)O[C@@]3(C(=O)N(Cc4ccc(N5CCOC5=O)cc4)c4ccccc43)[C@@H]2C)cc1,-0.585,0.722,-0.557,-2.27,-3.98,2.41,0.388 (inactive),-1.06,-0.325,0.0083 (inactive),-0.0717,0.686 (inactive),-0.255 (inactive),-2.97 (inactive),0.189 (inactive),1.35 (inactive),0.0286 (inactive),-0.16 (inactive),-0.404,-0.0356
[N-]=[N+]=Nc1ccccc1C[C@]1(C(=O)NCCN2CCOCC2)COC(c2ccc(OCCCO)cc2)=N1,1.84,0.0471,1.31,0.534,0.586,0.157,0.959 (inactive),-0.264,-0.422,0.887 (inactive),1.14,-1.84 (inactive),0.892 (inactive),0.137 (inactive),0.289 (inactive),-0.71 (inactive),0.947 (inactive),0.361 (inactive),1.13,-0.237
[N-]=[N+]=Nc1ccccc1[C@@H]1OC(c2ccc(OCCCO)cc2)=N[C@]1(Cc1ccccc1)C(=O)O,0.666,0.344,0.547,-1.49,-0.56,-1.24,1.62 (inactive),-0.739,-0.883,1.2 (inactive),0.841,0.307 (inactive),0.492 (inactive),1.72 (inactive),-0.664 (inactive),2.5 (inactive),2.46 (inactive),0.921 (inactive),0.514,0.0269
COc1cc(OC)c(C(O)C2C=CC3C(=O)N(Cc4ccccc4)C(=O)C3N2n2cnnc2)cc1Br (stereo not given),-0.407,0.767,-0.161,-0.125,-0.0145,-0.769,0.771 (inactive),-0.345,-0.395,-0.963 (inactive),-0.797,-8.67 (active),-0.982 (inactive),-0.552 (inactive),-0.169 (inactive),-3.92 (inactive),-0.514 (inactive),-0.905 (inactive),-1.21,0.197
CO[C@H]1O[C@H](CO)[C@@H](OC(=O)Nc2ccc(Br)cc2)[C@@H]2OC(=O)[C@@H](Cc3ccccc3)C/C=C/C[C@H](Cc3ccccc3)C(=O)O[C@@H]12,0.468,0.424,-1.35,-1.41,-3.32,0.125,2.12 (inactive),-1.19,-0.241,-3.17 (inactive),-1.2,-0.0671 (inactive),-3.25 (inactive),-1.25 (inactive),0.193 (inactive),1.59 (inactive),0.547 (inactive),0.347 (inactive),-4.07,0.289
